We go through 40 compounds from PubChem BioAssay (NCATS).

Inconclusive results are not listed. Values without a mark were called inactive. Activity calls are given as the source filed them. The call rests on the fitted dose curve; in most records, active means well fitted inhibition curve with a large enough effect; inconclusive means small, poorly fitted or top-dose-only effect; inactive means no such curve, though single readings can be large or run the other way.
Potency means the concentration at half of the fitted maximal effect.

This test in a line: BET inhibitor-based combinations targeting novel dependencies in MECOM-rearranged (r) AML: OCI-AML3 cell line (AID 2202232). Further: nearly all actives have a fitted effect of over 35% in size. The note with it: CellTiter-Glo luminescence, 48 h; Potency: OCI-AML3 viability; series mostly up to 46 µM; viability (% of control): at the top concentration. From the text: Ecotropic viral insertion site 1 (EVI1) is located on chromosome 3q26.2 as part of the MECOM (MDS and EVI1 complex) locus. Under normal hematopoiesis, EVI1 is a regulator of hematopoietic stem cell maintenance and self-renewal and EVI1 levels decrease as the cells differentiate. In approximately 5-10% of de novo acute myeloid leukemia (AML) EVI1 is aberrantly expressed, including Chromosomal inv(3)(q21;q26.2) or t(3;3)(q21;q26.2) alterations (MECOM-r) that account for about 50% of AML with EVI1 overexpression 31. AMLs with high levels of EVI1 have a poor prognosis and an overall survival time averaging between 10-14 months. EVI1 overexpression confers resistance in leukemia cells, highlighting the need to develop new targeted therapies for EVI1 overexpressing AMLs.
Here, we performed an unbiased chemical drug screening by evaluating the single agent activity of a collection of 2,480 oncology-focused, approved and investigational drugs (NCATS Mechanism Interrogation Plates, MIPE v5.0) against a panel of seven AML cell lines. These included four MECOM-r cell-lines (AML-191, AML-194, UCSD-AML1 and HNT-34) and three non-MECOM-r AMLs (MV4-11, OCI-AML3 and SET-2). Exploiting the mechanistic redundancy built in the library, we identified target-level sensitivities in MECOM-r AML cells and relative activity as compared to other AML subtypes.
A collection of 2480 mechanistically annotated dugs (MIPE v5.0) was used to screen four 3q26.2 rearranged AML cell lines and three non-3q26.2 rearranged AML cell lines. This library purposely exploits redundancy by including multiple inhibitors of key onco-targets, while simultaneously encompassing mechanistic diversity, targeting more than 800 distinct mechanisms of action. Briefly, cells were seeded in 5 uL of growth media using a Multidrop Combi dispenser into 1536 well white polystyrene tissue culture treated plates (Corning) at a density of 500cells/well. For each cell-line, for each of the 2480 drugs in MIPE v5.0 library, an 11-point dose curve was generated via a 1536 pin-tool. Plates were incubated for 48 hr at standard incubator conditions, covered by a stainless steel gasketed lid to prevent evaporation. Cell viability was determined by luminescence based, Cell Titer Glo assay (Promega). In detail, 3 uL of Cell Titer Glo were added to each well and plates were incubated at room temperature for 15 min with a stainless-steel lid in place. Luminescence readings were taken using a Viewlux (PerkinElmer) with a 2 s exposure time per plate. Compound dose-response curves were normalized to DMSO and empty well controls on each plate. Quantitative drug activity data from dose-response curves was determined utilizing area Under the Curve (AUC) and Z-transformed AUC (Z-AUC, a mean-centering transformation applied to each individual cell-line screened).
Turning to `CC[C@@H](Oc1cccc(CN(CCCOc2ccc(OC)cc2)c2nc3ccccc3o2)c1)C(=O)O`, the “viability (% of control)” value was 107%.
Consider `O=[N+]([O-])c1ccc(O)c2ncccc12`, for which the Potency is 14.8 µM (active).
Same read-out and setting: the value for `CCCCOc1ccc(CC(=O)NO)cc1` was 13.2 µM (active).
For `OC1CCC([C@H](O)C[C@H]2c3c(F)cccc3-c3cncn32)CC1` (stereo not given in full), the “viability (% of control)” value was 125%.
With `Cn1cc(C2=C(c3cn(C)c4cc([N+](=O)[O-])ccc34)C(=O)NC2=O)c2ccccc21`, the Potency is 0.662 µM (active).
Same read-out and setting: for `N#C/C(=C\c1ccc(O)c(O)c1)C(=O)NCc1ccccc1` the value was 5.9 µM (active).
For `COC(=O)[C@@H]1CC2=CC(=O)CC[C@]2(C)[C@@]23O[C@@H]2C[C@@]2(C)[C@@H](CC[C@@]24CCC(=O)O4)[C@H]13`, the “viability (% of control)” value is 112%.
In the case of `COc1cc(/C=C/C(=O)CC(=O)/C=C/c2ccc(O)c(OC)c2)ccc1O`, the Potency was 8.33 µM (active).
As for `CN(C)CCCN=c1c2ccccc2n(C)c2[nH]c(=O)n(C)c(=O)c12`, the Potency was 18.6 µM (active).
For `C[C@@H](Oc1ccc2[nH]nc(/C=C/c3cnn(CCO)c3)c2c1)c1c(Cl)cncc1Cl`, the Potency was 8.33 µM (active).
Consider `CN1N=C(N)c2cn([C@@H]3O[C@H](COP(=O)(O)O)[C@@H](O)[C@@H]3O)c3ncnc1c23`, for which the Potency is 1.32 µM (active).
On to `CCC(=O)Nc1cccc(Oc2nc(Nc3ccc(N4CCN(C)CC4)cc3OC)ncc2Cl)c1`, for which the Potency was 14.8 µM (active).
On the same count and under the same terms, the value for `CC1(C)OCCn2c1nc1c(N3CCOCC3)nc(-c3cnc(N)nc3)nc12` was 0.934 µM (active).
On the same count and under the same terms, the value for `C[C@@H](O[C@H]1OCCN(Cc2n[nH]c(=O)[nH]2)[C@@H]1c1ccc(F)cc1)c1cc(C(F)(F)F)cc(C(F)(F)F)c1` was 18.6 µM (active); that for `CCOC(=O)C1=C(C)NC(=S)NC1c1cccc(O)c1` (stereo not given) was 20.9 µM (active).
On the same count and under the same terms, for `CCCN(CCC)C(=O)C1=Cc2ccc(-c3ccc(C(=O)N4CCCC4)cc3)cc2N=C(N)C1` the value was 16.6 µM (active).
On to `CC/C(=C(/c1ccc(O)cc1)c1ccc(OCCNC)cc1)c1ccccc1`, for which the Potency is 14.8 µM (active).
Still for that read-out and setting: the value for `COc1ccc(S(=O)(=O)Nc2cc(-c3csc(C#N)c3)ccc2C)cc1` was 0.148 µM (active).
The same measure, in the same setting: for `CCCCc1ccc2nc(NC(=O)OC)[nH]c2c1` the value was 0.148 µM (active); for `CC(C)Oc1ccc(-c2nn([C@@H](C)c3oc4ccc(F)cc4c(=O)c3-c3cccc(F)c3)c3ncnc(N)c23)cc1F`, 11.8 µM (active).
As to `Cc1c(F)ccc(C(=O)Nc2cc([N+](=O)[O-])ccc2N2CCN(C)CC2)c1Cl`, the “viability (% of control)” value is 111%.
Regarding `C/C(=N\NC(=S)N1CCC1)c1ccccn1`, the Potency is 0.0372 µM (active).
Still for that read-out and setting: the value for `C=CCNC1=C2CC(C)CC(OC)C(O)C(C)/C=C(\C)C(OC(N)=O)C(OC)/C=C/C=C(\C)C(=O)NC(=CC1=O)C2=O` (stereo not given) was 0.662 µM (active); that for `Cc1c(Cl)cccc1S(=O)(=O)Nc1nc(CCN2CCOCC2=O)cs1` was 0.0742 µM (active).
On the same count and under the same terms, the value for `C=CC(=O)Nc1cc2c(Nc3ccc(F)c(Cl)c3)ncnc2cc1C#CC(C)(C)N1CCN(C)CC1` was 2.63 µM (active).
As to `CC[C@H](CC[C@@H](C)[C@H]1CC[C@H]2[C@@H]3CC=C4C[C@@H](O)CC[C@]4(C)[C@H]3CC[C@]12C)C(C)C`, the “viability (% of control)” value is 76.6%.
On the same count and under the same terms, for `CCO[C@@H]1OC(=O)C[C@@H]1NC(=O)[C@@H]1CCCN2C(=O)CC[C@H](NC(=O)c3nccc4ccccc34)C(=O)N12` the value was 127%; for `Cc1c(F)cccc1NC(=O)Nc1ccc(Cl)c(S(=O)(=O)[C@H]2CCCNC2)c1O`, 112%.
`CCc1c(C(=O)NNC(=O)[C@@H](O)c2cc(F)cc(F)c2)ccc(O)c1C`: the “viability (% of control)” value was 95.4%.
With `O=C1NC(=O)[C@@H](c2c[nH]c3ccccc23)[C@H]1c1cn2c3c(cccc13)CCC2`, the Potency was 1.18 µM (active).
On to `Cc1ccc(S(=O)(=O)Nc2cc(C(F)(F)F)ccc2C(=O)Nc2nc(-c3ccccc3)cs2)cc1`, for which the Potency was 7.42 µM (active).
For `COc1ccc(N2C(=O)N(c3c(C)cccc3Cl)Cc3cnc(Nc4ccc(C5CCN(C)CC5)cc4OC)nc32)nc1`, the Potency is 16.6 µM (active).
On the same count and under the same terms, for `CC1c2cccc(O)c2C(O)=C2C(=O)C3(O)C(O)=C(C(N)=O)C(=O)C(N(C)C)C3C(O)C21` (stereo not given) the value was 26.3 µM (active).
Take `Cn1cc(-c2cnc3ccc4ccc(CS(=O)(=O)NCc5ccccn5)cc4c(=O)c3c2)cn1`: the “viability (% of control)” value is 116%.
In the case of `CC(=O)CC(c1ccccc1)c1c(O)c2ccccc2oc1=O` (stereo not given), the “viability (% of control)” value was 94.1%.
Turning to `C=CC(=O)Nc1ccc2ncnc(Nc3ccc(OCc4cccc(F)c4)c(Cl)c3)c2c1`, the Potency is 5.9 µM (active).
Turning to `O=C(Nc1cccc(C(F)(F)F)c1)c1cccc2cc(Oc3cc(CO)ncn3)ccc12`, the “viability (% of control)” value was 146%.
As for `CN1CCN(CCCNc2ncc(Cl)c(-c3cc4c(C(=O)NC5CC5)cccc4s3)n2)CC1`, the “viability (% of control)” value is 78.3%.
`CO[C@H]1C(=O)[C@]2(C)[C@@H](OC)C[C@H]3OC[C@@]3(OC(C)=O)[C@H]2[C@H](OC(=O)c2ccccc2)[C@]2(O)C[C@H](OC(=O)[C@H](O)[C@@H](NC(=O)OC(C)(C)C)c3ccccc3)C(C)=C1C2(C)C`: the Potency is 0.0026 µM (active).
With `CC(=O)Nc1ccc(O)cc1`, the “viability (% of control)” value was 93.8%.
